The nature of experiment [1]: Quantitative highthroughput screen to assess conditional lethalithy of NOMO1 cells grown in RPMI1640 with untreated serum (RPMI+s) (AID 1963876).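 For viability: 100% = DMSO wells and 0% = empty wells without cells.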 Note: nearly all actives have a fitted effect of over 35% in size. Note: potency is the fitted concentration of half-maximal effect. An outline of the steps: (§1)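 Each medium arm—HPLM with 10% dialyzed FBS, or RPMI1640 with 5 mM glucose and 10% untreated or dialyzed FBS—was screened against an 11-point, 3-fold compound titration for 48 h at 37 °C, with CellTiter-Glo luminescence as endpoint.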

Experiment [2] in a line: Quantitative highthroughput screen to assess conditional lethalithy of NOMO1 cells grown in Human Plasma-Like Medium with dialyzed fetal bovine serum (HPLM+ds) (AID 1963878).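 For viability: 100% = DMSO wells and 0% = empty wells on each plate.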 Note: nearly all actives have a fitted effect of over 35% in size. Note: potency is the fitted concentration of half-maximal effect. In short, it runs like this: as §1
Experiment [3] can be described thus: Quantitative highthroughput screen to assess conditional lethalithy of P12 Ichikawa cells grown in Human Plasma-Like Medium with dialyzed fetal bovine serum (HPLM+ds) (AID 1963879). For viability: series mostly up to about 46 µM. Note: nearly all actives have a fitted effect of over 35% in size. Note: potency is the fitted concentration of half-maximal effect. The following applies: Potency: viability. In short, it runs like this:
as §1

Experiment [4] in a line: Quantitative highthroughput screen to assess conditional lethalithy of P12 Ichikawa cells grown in RPMI1640 with dialyzed fetal bovine serum (RPMI+ds) (AID 1963880).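 For viability: 100% = DMSO wells and 0% = empty wells on each plate.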 Note: nearly all actives have a fitted effect of over 35% in size. Note: potency is the fitted concentration of half-maximal effect. To be noted: Potency: P12-Ichikawa viability. In short, it runs like this:
as §1

Experiment [5] is described as follows: Quantitative highthroughput screen to assess conditional lethalithy of P12 Ichikawa cells grown in RPMI1640 with untreated serum (RPMI+s) (AID 1963881).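 For viability: series mostly up to about 46 µM; 100% = DMSO wells and 0% = empty wells without cells.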 Note: nearly all actives have a fitted effect of over 35% in size. Note: potency is the fitted concentration of half-maximal effect. The following applies: Potency: viability. In short, it runs like this: as §1
Experiment [6] can be described thus: Quantitative highthroughput screen to assess conditional lethalithy of SEM cells grown in Human Plasma-Like Medium with dialyzed fetal bovine serum (HPLM+ds) (AID 1963882). For viability: series mostly up to about 46 µM. Note: nearly all actives have a fitted effect of over 35% in size. Note: potency is the fitted concentration of half-maximal effect. In short, it runs like this: as §1
A short description of experiment [7]: Quantitative highthroughput screen to assess conditional lethalithy of SEM cells grown in RPMI1640 with dialyzed fetal bovine serum (RPMI+ds) (AID 1963884).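 For viability: series mostly up to about 46 µM; 100% = DMSO control wells and 0% = empty wells without cells.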 Note: nearly all actives have a fitted effect of over 35% in size. Note: potency is the fitted concentration of half-maximal effect. An outline of the steps: as §1
Experiment [8] is described as follows: Quantitative highthroughput screen to assess conditional lethalithy of SEM cells grown in RPMI1640 with unreated serum (RPMI+s) (AID 1963883).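 For viability: 100% = DMSO wells and 0% = empty wells without cells.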 Note: nearly all actives have a fitted effect of over 35% in size. Note: potency is the fitted concentration of half-maximal effect. In short, it runs like this: as §1
The nature of experiment [9]: Cellular viability qHTS for adrenocortical cancer (ACC) cell line SW-13 (AID 1963989).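 Note: cells grown in serum-free medium with ITS supplement; % is set by controls: 0 for no effect and ±100 for the full control effect; nearly all actives have a fitted effect of over 65% in size.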 The following applies: SW-13 ACC cells viability, CellTiter-Glo, 48 h; activity (max response): stronger effect = lower value. An outline of the steps:
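48 h treatment, SW-13 in ITS/DMEM serum-free; doses up to 46 uM; readout CellTiter-Glo luminescence; curve fit four-parameter logistic.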
In general terms: In qHTS, concentration-response curves come from the screen itself.

A short description of experiment [10]: Cellular viability qHTS for adrenocortical cancer (ACC) cell line NCI-H295R (AID 1963990).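 For activity change, negative = viability loss: 0% = DMSO only wells and -100% = full killing with cytotoxic reference compound.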 Note: nearly all actives have a fitted effect of over 60% in size. Note: potency is the fitted concentration of half-maximal effect. In short, it runs like this: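 Compound titrations (up to 46 uM final) are applied to NCI-H295R cultures for 48 h at 37C. Viable cell number is estimated by CellTiter-Glo signal, normalised to DMSO and doxorubicin controls.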

Where “and” joins values, the source holds several entries; their conditions need not be identical. Identical values can stand only once. Records with an inconclusive call do not appear. Unmarked numbers belong to inactive results. Calls of active or inactive are those of the source. Calls come from the whole dose curve; as a rule, active = well fitted curve in the direction sought with a large enough effect; inconclusive = small, poorly fitted or top-dose-only effect, or another doubt; inactive = no such curve, though single readings can be large; an effect the other way counts as inactive or inconclusive.

On to `CC1(C)S[C@H]2[C@H](NC(=O)[C@@H](N)c3ccc(O)cc3)C(=O)N2[C@@H]1C(=O)O`, for which the Potency was 8.33 µM (active) in experiment [1]; 5.26 µM (active) in experiment [2]; 7.43 µM (active) in experiment [3]; 5.9 µM (active) in experiment [4]; 8.33 µM (active) in experiment [5]; 16.6 µM (active) in [6]. For the same compound, the Potency entry in experiment [7] is “inactive”.
With `C[C@]12CCC(=O)C=C1[C@@H]1CC1[C@H]1[C@H]3[C@@H]4C[C@H]4[C@@]4(CCC(=O)O4)[C@@]3(C)CC[C@H]12` (stereo not given in full), the Potency entry in experiment [1], in experiment [2], in experiment [3], in [5], in experiment [6] and in experiment [8] was “inactive” in each case. Moreover, the Potency entry in experiment [7] is “inactive”.
With `Clc1ccc(COC(Cn2ccnc2)c2ccc(Cl)cc2Cl)cc1` (stereo not given), the Potency result in experiment [1], in experiment [2], in [3], in experiment [6] and in [7] was “inactive” each time. The Potency in experiment [4] was 5.9 µM (active).
With `CN(C)N=Nc1nc[nH]c1C(N)=O`, the Potency result in experiment [1], in experiment [2] and in experiment [6] was “inactive” each time. The Potency in [3] was 2.64 µM (active); in experiment [7], 833 nM (active).
As for `Nc1cccc(S(=O)(=O)N2CCCN(S(=O)(=O)c3ccc4c(c3)OCCO4)CC2)c1`, the Potency result in [1], in experiment [2], in experiment [3], in experiment [4], in experiment [5] and in experiment [6] was “inactive” in each case. Moreover, the Potency result in experiment [8] and in experiment [10] was “inactive” in each case. Besides, the activity (max response) in experiment [9] is -19.9%.
As for `COc1ccc2c3n(c(=NC(=O)c4cccnc4)nc2c1OC)CCN3`, in experiment [1], the Potency result is “inactive”. For the same compound, the Potency in [2] was 7.43 µM (active); in experiment [6] it was 20.9 µM (active); in [7], 9350 nM (active). In addition, in experiment [9], the activity (max response) was 2.77%. Further, the activity change, negative = viability loss in experiment [10] was -25.5% [at 3.81 µM].
In the case of `COc1cccc(-c2ccc(NC(=O)C3=C(C(=O)O)CCC3)c(F)c2)c1`, the Potency entry in [1], in experiment [2] and in experiment [6] was “inactive” in each case. Besides, the Potency in experiment [3] was 16.6 µM (active).
Regarding `CCNC(=O)[C@H]1O[C@@H](n2cnc3c(N)nc(NCCc4ccc(CCC(=O)O)cc4)nc32)[C@H](O)[C@H]1O`, the Potency entry in experiment [1], in [2], in experiment [3], in experiment [4], in [6] and in experiment [7] was “inactive” in each case.
With `CCC1=C(C)CN(C(=O)NCCc2ccc(S(=O)(=O)NC(=O)NC3CCC(C)CC3)cc2)C1=O` (stereo not given), the Potency result in experiment [1], in experiment [2], in experiment [3], in experiment [4], in [5] and in [6] was “inactive” each time. The Potency result in [8] and in experiment [7] was “inactive” throughout. Further, the activity (max response) in [9] was -7.59%.
For the compound `Nc1nc(=O)n([C@H]2CSC(CO)O2)cc1F` (stereo not given in full), the Potency result in [1], in experiment [2], in experiment [3], in experiment [5] and in [8] was “inactive” in each case.
Regarding `CC1(C)NC(=O)N(c2ccc([N+](=O)[O-])c(C(F)(F)F)c2)C1=O`, the Potency result in experiment [1], in experiment [2], in [3], in experiment [4], in experiment [5] and in experiment [6] was “inactive” in each case. Moreover, the Potency entry in [8], in experiment [7] and in experiment [10] was “inactive” each time. Moreover, the activity (max response) in [9] is -3.44% and -9.93%.
On to `CCOC(=O)C1=C(C)NC(=S)NC1c1cccc(O)c1` (stereo not given), for which the Potency was 0.148 µM (active) in experiment [1]; 0.235 µM (active) in [2]; 0.187 µM (active) in experiment [3]; 0.296 µM (active) in experiment [4]; 0.148 µM (active) in experiment [5]; 0.0743 µM (active) in experiment [6]. In addition, the Potency in experiment [8] was 132 nM (active); in experiment [7], 166 nM (active). For the same compound, the Potency result in [10] is “inactive”.
Regarding `CNC(=O)c1ccccc1Sc1ccc2c(C=Cc3ccccn3)n[nH]c2c1`, the Potency was 2.35 µM (active) in [1]; 4.18 µM (active) in experiment [2]; 7.43 µM (active) in experiment [3]; 5260 nM (active) in [8]; 4690 nM (active) in [7].
As for `CC(=O)OCC(=O)[C@@]1(O)CC[C@H]2[C@@H]3CCC4=CC(=O)C=C[C@]4(C)[C@@H]3[C@@H](O)C[C@@]21C`, the Potency result in experiment [1], in experiment [2], in experiment [3], in [5], in experiment [8] and in experiment [7] was “inactive” each time.
Turning to `CCC(=C(c1ccccc1)c1ccc(OCCN(C)C)cc1)c1ccccc1`, the Potency entry in experiment [1], in experiment [3] and in experiment [5] was “inactive” each time. Also, the Potency in [6] is 23.5 µM (active).
For the compound `NC1=N[C@@]2(c3cc(NC(=O)c4ccc(F)cn4)ccc3F)COC[C@@H]2CS1`, the Potency in experiment [1] is 0.372 µM (active); in experiment [3], 1.87 µM (active); in experiment [4] it was 3.32 µM (active); in [5], 1.66 µM (active). The Potency result in [7] is “inactive”.
As a reminder, the viability is a read-out of living cells in per cent, often relative to untreated cells. As for `CC(C)(C)[C@H](NC(=O)c1ccc(N)c(Cl)c1)C(=O)N1CCC[C@@H]1C(=O)N[C@H](C#N)CC(=O)O`, the Potency is 0.105 µM (active) in [1], 0.372 µM (active) in experiment [3], 1.05 µM (active) in experiment [4] and 0.418 µM (active) in experiment [5]. Also, the results for the viability in [8] and in experiment [7] were 92.8% [at 3.51 µM] and 105% [at 3.51 µM], respectively.
On to `C[C@H](NC(=O)c1sccc1OCc1ccc(Cl)cc1)c1ccccc1`, for which the Potency result in [1], in experiment [3], in experiment [4] and in experiment [5] was “inactive” in each case. Besides, the Potency in [10] is 28.2 µM (active).
For `FC(F)(F)c1ccc(C=Cc2nc(COc3ccc(CCCCn4ccnn4)cc3)co2)cc1`, the Potency was 2.35 µM (active) in experiment [1], 0.935 µM (active) in experiment [3] and 9.3 nM (active) in experiment [7]. Moreover, the Potency result in experiment [6] is “inactive”.
For `CCCCCCCCCCCC1=C(O)C(=O)C=C(O)C1=O`, the Potency is 0.332 µM (active) in [1], 2.09 µM (active) in [3], 3.32 µM (active) in experiment [4] and 2.09 µM (active) in [5]. Further, the Potency result in experiment [6], in [8] and in experiment [10] was “inactive” in each case. Moreover, in experiment [9], the activity (max response) is -2.06%.
For `COc1cc(C=CC(=O)CC(=O)C=Cc2ccc(O)c(OC)c2)ccc1O`, the Potency was 38.2 µM (active) in experiment [1]; 21.5 µM (active) in [3]; 34 µM (active) in [4]; 34 µM (active) in experiment [5]; 19.1 µM (active) in [6]; 17100 nM (active) in experiment [8]. In addition, in experiment [7], the Potency was 21500 nM (active).
Consider `Cc1[nH]c(C=C2C(=O)Nc3ccccc32)c(C)c1CCC(=O)O`, for which the Potency in [1] was 14.8 µM (active); in experiment [3], 9.35 µM (active); in experiment [4] it was 18.7 µM (active); in experiment [5], 13.2 µM (active).
For the compound `CC[C@H](NC(=O)[C@H](C)NC)C(=O)N1C[C@@H](O)C[C@H]1Cc1c(-c2[nH]c3cc(F)ccc3c2C[C@H]2C[C@H](O)CN2C(=O)[C@H](CC)NC(=O)[C@H](C)NC)[nH]c2cc(F)ccc12`, the Potency was 0.935 µM (active) in experiment [1], 2.96 µM (active) in [3], 2.64 µM (active) in experiment [4] and 3.32 µM (active) in [5].
In the case of `O=C1NC(=O)[C@@H](c2cn3c4c(cccc24)CCC3)[C@H]1c1c[nH]c2ccccc12`, the Potency in experiment [1] is 1.87 µM (active); in experiment [3], 1.48 µM (active); in experiment [5], 1.32 µM (active); in experiment [8] it was 590 nM (active).

The values are drawn from PubChem BioAssay (NCATS).
